Results filed as inconclusive are left out. The source made the active and inactive calls. Calls come from the whole dose curve; as a rule, active = well fitted inhibition curve with a large enough effect; inconclusive = small, poorly fitted or top-dose-only effect; inactive = flat fitted curve, though single readings scatter.
How the values were obtained:
Experiment in all cases: qHTS profiling for inhibitors of Plasmodium falciparum proliferation (AID 504749); note: nearly all actives have a fitted effect of over 60% in size;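 for activity, negative = inhibition: 0% = DMSO vehicle and full inhibition = artemisinin control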
Settings in all cases: P. falciparum in erythrocytes, SYBR Green DNA, 72 h; series mostly up to 28.7 µM
[1] = tested on: CP238
Outline: (§1)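 Infected RBCs, 0.3% parasitemia/2.5% Hct final; cpd 72 h, 37 C, 5% CO2; lysis buffer with saponin/triton/SYBR Green I, o/n RT dark; FI 485/535; norm. to artemisinin (0.29 uM) and DMSO.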

[2] = tested on: CP247
Outline: as §1

[3] = tested on: CP250
Outline: as §1

[4] = tested on: CP252
Outline: as §1

[5] = tested on: CP256
Outline: as §1

[6] = tested on: CP260
Outline: as §1

[7] = tested on: CP262
Outline: as §1

[8] = tested on: CP265
Outline: as §1

[9] = tested on: CP266
Outline: as §1

[10] = tested on: CP286
Outline: as §1

[11] = tested on: CP305
Outline: as §1

[12] = tested on: CP315
Outline: as §1

[13] = tested on: CP325
Outline: as §1

[14] = tested on: CP335
Outline: as §1

[15] = tested on: DFO2036
Outline: as §1

[16] = tested on: CP268
Outline: as §1

[17] = tested on: CP269
Outline: as §1

[18] = tested on: CP291
Outline: as §1

[19] = tested on: CP297
Outline: as §1

[20] = tested on: CP329
Outline: as §1
Potency is the fitted concentration of half-maximal effect.

CC(C)c1cccc(C(C)C)c1O
inactive: Potency [1] | Potency [2] | Potency [3] | Potency [4] | Potency [5] | Potency [6] | Potency [7] | Potency [8] | outcome [9] | Potency [10] | Potency [11] | Potency [12] | Potency [13] | Potency [14] | Potency [15]

O=P1(N(CCCl)CCCl)NCCCO1 (configuration not stated)
inactive: Potency [1] | Potency [2] | Potency [3] | Potency [4] | Potency [6] | Potency [7] | Potency [8] | outcome [9] | Potency [16] | Potency [17] | Potency [10] | Potency [18] | Potency [19] | Potency [11] | Potency [12] | Potency [13] | Potency [20] | Potency [14] | Potency [15]

CCCCC/C=C\C/C=C\C/C=C\C/C=C\CCCC(=O)NCC(=O)O
inactive: activity, negative = inhibition [1] -1.95% [at 2.67 µM] | activity, negative = inhibition [2] 9.07% [at 2.67 µM] | activity, negative = inhibition [3] 11.6% [at 2.67 µM] | activity, negative = inhibition [4] -0.781% [at 2.67 µM] | activity, negative = inhibition [5] 0.973% [at 2.67 µM] | activity, negative = inhibition [6] 4.28% [at 2.67 µM] | activity, negative = inhibition [7] 2.09% [at 2.67 µM] | activity, negative = inhibition [8] 2.88% [at 2.67 µM] | activity, negative = inhibition [16] -7.02% [at 2.67 µM] | activity, negative = inhibition [17] 0.824% [at 2.67 µM] | activity, negative = inhibition [10] 0.0979% [at 2.67 µM] | activity, negative = inhibition [18] -4.76% [at 2.67 µM] | activity, negative = inhibition [19] -4.97% [at 2.67 µM] | activity, negative = inhibition [11] 3.97% [at 2.67 µM] | activity, negative = inhibition [12] -5.37% [at 2.67 µM] | activity, negative = inhibition [13] 2.88% [at 2.67 µM] | activity, negative = inhibition [20] 5.14% [at 2.67 µM] | activity, negative = inhibition [14] 3% [at 2.67 µM] | activity, negative = inhibition [15] 8.68% [at 2.67 µM]

CC(C)(C)NCC(O)c1ccccc1Cl (configuration not stated)
active: Potency [19] 13.5 µM
inactive: Potency [3] | Potency [5] | Potency [7] | Potency [8] | Potency [16] | Potency [17] | Potency [10] | Potency [18] | Potency [11] | Potency [12] | Potency [13] | Potency [20] | Potency [15]

CCCCCCCCCC(=O)O[C@H]1CC[C@H]2[C@@H]3CCC4=CC(=O)CC[C@@H]4[C@H]3CC[C@]12C
inactive: Potency [1] | Potency [2] | Potency [3] | Potency [4] | Potency [5] | Potency [7] | Potency [8] | outcome [9] | Potency [16] | Potency [17] | Potency [18] | Potency [19] | Potency [11] | Potency [12] | Potency [13] | Potency [20] | Potency [14] | Potency [15]

CCOP(=S)(OCC)Oc1ccc2c(C)c(Cl)c(=O)oc2c1
active: Potency [10] 10 µM
inactive: Potency [2] | Potency [7] | Potency [12]

COP(=S)(OC)SCN1C(=O)c2ccccc2C1=O
inactive: Potency [1] | Potency [3] | Potency [4] | Potency [5] | Potency [6] | Potency [7] | Potency [8] | Potency [16] | Potency [17] | Potency [10] | Potency [18] | Potency [19] | Potency [11] | Potency [12] | Potency [13] | Potency [20] | Potency [14] | Potency [15]

NC(=O)c1cc([N+](=O)[O-])cc([N+](=O)[O-])c1
inactive: Potency [1] | Potency [5] | outcome [9] | Potency [16] | Potency [10] | Potency [18] | Potency [19] | Potency [11] | Potency [12]

COC1CC(=C(c2cccs2)c2cccs2)C[N+](C)(C)C1 (configuration not stated)
active: Potency [1] 6.31 µM | Potency [2] 5.01 µM | Potency [3] 10 µM | Potency [4] 4.47 µM | Potency [5] 4.47 µM | Potency [6] 5.62 µM | Potency [8] 4.47 µM | Potency [17] 10.7 µM | Potency [10] 11.2 µM | Potency [14] 6.01 µM | Potency [15] 5.62 µM

C=CCN1C[C@H](C)N([C@H](c2ccc(C(=O)N(CC)CC)cc2)c2cccc(OC)c2)C[C@H]1C
inactive: Potency [1] | outcome [9] | Potency [16] | Potency [17] | Potency [18] | Potency [11] | Potency [12] | Potency [13] | Potency [20]

O=C(N/N=C/c1ccc([N+](=O)[O-])o1)c1cc([N+](=O)[O-])cc([N+](=O)[O-])c1O
active: Potency [1] 0.0708 µM | Potency [2] 0.02 µM | Potency [3] 0.1 µM | Potency [5] 0.251 µM | Potency [8] 2.24 µM | Potency [15] 3.98 µM

O=C(Nc1ccc(Br)cc1)c1cc(Br)cc(Br)c1O
inactive: Potency [1] | Potency [2] | Potency [3] | Potency [4] | Potency [5] | Potency [6] | Potency [8] | outcome [9] | Potency [16] | Potency [17] | Potency [10] | Potency [18] | Potency [19] | Potency [11] | Potency [12] | Potency [13] | Potency [20] | Potency [14] | Potency [15]

O=C1Nc2ccc(Cl)cc2C(c2ccccc2Cl)=NC1O (configuration not stated)
inactive: Potency [1] | Potency [2] | Potency [3] | Potency [4] | Potency [5] | Potency [6] | Potency [8] | outcome [9] | Potency [16] | Potency [17] | Potency [10] | Potency [18] | Potency [19] | Potency [11] | Potency [12] | Potency [13] | Potency [20] | Potency [14] | Potency [15]

O=C1c2ccccc2C(=O)c2ccccc21
inactive: Potency [1] | Potency [2] | Potency [3] | Potency [4] | Potency [5] | Potency [7] | outcome [9] | Potency [16] | Potency [10] | Potency [18] | Potency [19] | Potency [12] | Potency [13] | Potency [20] | Potency [15]
active: Potency [8] 10 µM

CCC1(CC)C(=O)C=CNC1=O
inactive: Potency [1] | Potency [3] | Potency [4] | Potency [5] | Potency [6] | Potency [7] | Potency [8] | Potency [16] | Potency [17] | Potency [10] | Potency [18] | Potency [19] | Potency [11] | Potency [12] | Potency [13] | Potency [20] | Potency [14] | Potency [15]

COc1ccc2c(c1OC)C(=O)O[C@H]2[C@@H]1c2cc3c(cc2CCN1C)OCO3
inactive: Potency [7] | outcome [9] | Potency [16] | Potency [17] | Potency [18] | Potency [19] | Potency [11] | Potency [12] | Potency [13] | Potency [20] | Potency [14]

NNc1ccccc1
inactive: Potency [1] | Potency [2] | Potency [3] | Potency [4] | Potency [5] | Potency [6] | Potency [7] | Potency [8] | outcome [9] | Potency [16] | Potency [17] | Potency [10] | Potency [19] | Potency [11] | Potency [13] | Potency [20] | Potency [14] | Potency [15]

Nc1ccccc1C(=O)O
inactive: Potency [1] | Potency [2] | Potency [3] | Potency [4] | Potency [5] | Potency [6] | Potency [7] | Potency [8] | Potency [16] | Potency [17] | Potency [10] | Potency [18] | Potency [19] | Potency [11] | Potency [12] | Potency [13] | Potency [20] | Potency [14] | Potency [15]

Source: PubChem BioAssay (NCATS)
